The source of these data is ChEMBL document CHEMBL2218924, “A broad activity screen in support of a chemogenomic map for kinase signalling research and drug discovery” (Biochem J, 2013).

For assay [1], the target named is Death-associated protein kinase 2 (Homo sapiens) (UniProt Q9UIK4). To be noted: at 10 µM.
The target in assay [2] is T1, Serine/threonine-protein kinase DCLK2 (Homo sapiens) (UniProt Q8N568).
T1 sequence (whole entry): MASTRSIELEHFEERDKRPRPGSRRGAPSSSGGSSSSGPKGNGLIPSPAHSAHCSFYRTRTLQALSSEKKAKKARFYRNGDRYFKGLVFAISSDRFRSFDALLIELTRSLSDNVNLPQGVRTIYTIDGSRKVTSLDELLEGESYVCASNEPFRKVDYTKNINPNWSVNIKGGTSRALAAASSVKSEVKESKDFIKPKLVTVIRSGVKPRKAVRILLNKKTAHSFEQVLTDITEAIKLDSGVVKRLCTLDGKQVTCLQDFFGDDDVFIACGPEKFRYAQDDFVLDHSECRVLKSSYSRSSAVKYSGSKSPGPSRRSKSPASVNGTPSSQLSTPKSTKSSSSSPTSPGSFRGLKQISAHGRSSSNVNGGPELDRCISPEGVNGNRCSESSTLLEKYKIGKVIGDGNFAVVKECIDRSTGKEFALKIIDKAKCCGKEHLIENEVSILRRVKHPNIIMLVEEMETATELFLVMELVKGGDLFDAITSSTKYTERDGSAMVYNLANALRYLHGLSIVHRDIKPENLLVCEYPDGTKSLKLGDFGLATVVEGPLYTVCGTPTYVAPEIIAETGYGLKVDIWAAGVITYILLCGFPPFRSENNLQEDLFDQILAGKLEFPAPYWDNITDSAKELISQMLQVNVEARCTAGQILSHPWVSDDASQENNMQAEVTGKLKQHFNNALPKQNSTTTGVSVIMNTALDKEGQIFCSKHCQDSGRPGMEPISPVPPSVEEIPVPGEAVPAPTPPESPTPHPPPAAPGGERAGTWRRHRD
To be noted: at 1 µM.

Assay [3] concerns the target T1, Serine/threonine-protein kinase DCLK2 (Homo sapiens). To be noted: at 10 µM.
The target in assay [4] is T2, Myotonin-protein kinase (Homo sapiens) (UniProt Q09013).
T2 sequence (whole entry): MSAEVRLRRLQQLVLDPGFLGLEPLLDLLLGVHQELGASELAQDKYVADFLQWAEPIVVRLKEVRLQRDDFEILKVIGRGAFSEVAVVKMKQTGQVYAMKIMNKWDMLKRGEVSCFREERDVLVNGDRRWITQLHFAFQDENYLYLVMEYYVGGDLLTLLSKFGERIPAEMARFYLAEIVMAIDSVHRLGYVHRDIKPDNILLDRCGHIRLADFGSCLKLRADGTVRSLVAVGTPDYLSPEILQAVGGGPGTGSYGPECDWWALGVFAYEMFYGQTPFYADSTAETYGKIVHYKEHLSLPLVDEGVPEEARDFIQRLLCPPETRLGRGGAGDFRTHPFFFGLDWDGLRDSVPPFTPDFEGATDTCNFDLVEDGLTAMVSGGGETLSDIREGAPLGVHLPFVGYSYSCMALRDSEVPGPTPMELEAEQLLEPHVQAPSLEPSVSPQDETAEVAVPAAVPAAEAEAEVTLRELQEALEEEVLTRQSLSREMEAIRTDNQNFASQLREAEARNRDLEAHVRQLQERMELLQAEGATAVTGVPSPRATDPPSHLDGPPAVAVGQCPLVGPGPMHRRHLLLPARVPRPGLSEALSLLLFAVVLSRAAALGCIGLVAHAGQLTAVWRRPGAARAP
Conditions: at 1 µM.

Assay [5] addresses T2, Myotonin-protein kinase (Homo sapiens). Conditions: at 10 µM.
The target of assay [6] is T3, Serine/threonine-protein kinase 17A (Homo sapiens) (UniProt Q9UEE5).
T3 sequence (whole entry): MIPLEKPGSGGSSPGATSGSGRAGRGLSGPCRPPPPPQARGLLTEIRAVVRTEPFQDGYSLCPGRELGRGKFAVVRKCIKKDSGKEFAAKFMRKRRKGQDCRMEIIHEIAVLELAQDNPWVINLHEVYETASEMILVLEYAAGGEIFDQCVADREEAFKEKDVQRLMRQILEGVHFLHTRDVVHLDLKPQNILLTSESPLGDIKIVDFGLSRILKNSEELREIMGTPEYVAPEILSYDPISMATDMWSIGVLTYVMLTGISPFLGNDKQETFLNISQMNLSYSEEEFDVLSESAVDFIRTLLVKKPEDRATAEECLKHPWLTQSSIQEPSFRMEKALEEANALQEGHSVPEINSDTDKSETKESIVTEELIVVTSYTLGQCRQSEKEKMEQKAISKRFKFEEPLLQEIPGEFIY
To be noted: at 1 µM.

For assay [7], the target named is T3, Serine/threonine-protein kinase 17A (Homo sapiens). To be noted: at 10 µM.
In assay [8] the target is T4, Dual specificity tyrosine-phosphorylation-regulated kinase 2 (Homo sapiens) (UniProt Q92630).
T4 sequence (whole entry): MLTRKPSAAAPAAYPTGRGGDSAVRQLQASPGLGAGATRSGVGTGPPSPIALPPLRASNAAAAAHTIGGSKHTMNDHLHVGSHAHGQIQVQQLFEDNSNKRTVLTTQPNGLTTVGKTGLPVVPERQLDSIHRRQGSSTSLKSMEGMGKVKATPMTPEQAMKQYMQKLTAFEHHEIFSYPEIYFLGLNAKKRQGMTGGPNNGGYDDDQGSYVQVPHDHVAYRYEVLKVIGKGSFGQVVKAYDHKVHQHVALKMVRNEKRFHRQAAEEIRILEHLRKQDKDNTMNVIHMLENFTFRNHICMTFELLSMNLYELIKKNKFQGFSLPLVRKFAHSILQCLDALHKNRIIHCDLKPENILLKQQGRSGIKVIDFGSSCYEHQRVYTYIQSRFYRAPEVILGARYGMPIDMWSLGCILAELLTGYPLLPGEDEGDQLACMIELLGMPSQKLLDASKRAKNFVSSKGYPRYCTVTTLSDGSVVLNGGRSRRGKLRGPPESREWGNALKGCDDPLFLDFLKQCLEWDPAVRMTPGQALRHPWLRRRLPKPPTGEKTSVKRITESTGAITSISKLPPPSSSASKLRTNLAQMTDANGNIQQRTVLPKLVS
Conditions: at 1 µM.

Assay [9] deals with T4, Dual specificity tyrosine-phosphorylation-regulated kinase 2 (Homo sapiens). To be noted: at 10 µM.
Assay [10] addresses T5, Ephrin type-A receptor 1 (Homo sapiens) (UniProt P21709).
T5 sequence (whole entry): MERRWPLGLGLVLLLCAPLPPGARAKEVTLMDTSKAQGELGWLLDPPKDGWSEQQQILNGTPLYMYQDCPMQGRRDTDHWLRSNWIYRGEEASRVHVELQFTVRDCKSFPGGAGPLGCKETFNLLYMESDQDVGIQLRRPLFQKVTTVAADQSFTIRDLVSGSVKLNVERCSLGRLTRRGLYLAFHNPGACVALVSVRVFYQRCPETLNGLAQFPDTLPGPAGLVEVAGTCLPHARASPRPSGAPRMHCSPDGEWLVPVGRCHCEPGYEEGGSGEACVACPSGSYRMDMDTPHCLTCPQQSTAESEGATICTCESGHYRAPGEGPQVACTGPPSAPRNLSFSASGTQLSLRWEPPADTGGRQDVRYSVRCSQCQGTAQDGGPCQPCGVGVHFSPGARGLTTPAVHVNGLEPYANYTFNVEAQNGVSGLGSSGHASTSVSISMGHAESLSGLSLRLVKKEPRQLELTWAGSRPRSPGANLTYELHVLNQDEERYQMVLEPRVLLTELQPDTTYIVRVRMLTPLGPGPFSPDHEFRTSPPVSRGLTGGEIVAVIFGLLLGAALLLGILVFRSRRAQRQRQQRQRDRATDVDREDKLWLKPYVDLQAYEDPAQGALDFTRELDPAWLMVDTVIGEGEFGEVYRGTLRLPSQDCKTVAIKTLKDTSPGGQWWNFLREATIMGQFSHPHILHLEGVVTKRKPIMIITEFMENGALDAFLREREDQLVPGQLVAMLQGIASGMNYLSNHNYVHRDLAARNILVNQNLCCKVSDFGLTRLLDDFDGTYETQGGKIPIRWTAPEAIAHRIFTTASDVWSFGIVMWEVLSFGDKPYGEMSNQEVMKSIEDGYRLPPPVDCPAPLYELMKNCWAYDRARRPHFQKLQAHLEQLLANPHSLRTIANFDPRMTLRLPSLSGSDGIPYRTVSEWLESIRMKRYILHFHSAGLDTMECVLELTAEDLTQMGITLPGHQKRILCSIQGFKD
To be noted: at 1 µM.

In assay [11] the target is T5, Ephrin type-A receptor 1 (Homo sapiens). To be noted: at 10 µM.
Assay [12] addresses Death-associated protein kinase 2 (Homo sapiens) (UniProt Q9UIK4). To be noted: at 1 µM.
The target of assay [13] is T6, Discoidin domain-containing receptor 2 (Homo sapiens) (UniProt Q16832).
T6 sequence (whole entry): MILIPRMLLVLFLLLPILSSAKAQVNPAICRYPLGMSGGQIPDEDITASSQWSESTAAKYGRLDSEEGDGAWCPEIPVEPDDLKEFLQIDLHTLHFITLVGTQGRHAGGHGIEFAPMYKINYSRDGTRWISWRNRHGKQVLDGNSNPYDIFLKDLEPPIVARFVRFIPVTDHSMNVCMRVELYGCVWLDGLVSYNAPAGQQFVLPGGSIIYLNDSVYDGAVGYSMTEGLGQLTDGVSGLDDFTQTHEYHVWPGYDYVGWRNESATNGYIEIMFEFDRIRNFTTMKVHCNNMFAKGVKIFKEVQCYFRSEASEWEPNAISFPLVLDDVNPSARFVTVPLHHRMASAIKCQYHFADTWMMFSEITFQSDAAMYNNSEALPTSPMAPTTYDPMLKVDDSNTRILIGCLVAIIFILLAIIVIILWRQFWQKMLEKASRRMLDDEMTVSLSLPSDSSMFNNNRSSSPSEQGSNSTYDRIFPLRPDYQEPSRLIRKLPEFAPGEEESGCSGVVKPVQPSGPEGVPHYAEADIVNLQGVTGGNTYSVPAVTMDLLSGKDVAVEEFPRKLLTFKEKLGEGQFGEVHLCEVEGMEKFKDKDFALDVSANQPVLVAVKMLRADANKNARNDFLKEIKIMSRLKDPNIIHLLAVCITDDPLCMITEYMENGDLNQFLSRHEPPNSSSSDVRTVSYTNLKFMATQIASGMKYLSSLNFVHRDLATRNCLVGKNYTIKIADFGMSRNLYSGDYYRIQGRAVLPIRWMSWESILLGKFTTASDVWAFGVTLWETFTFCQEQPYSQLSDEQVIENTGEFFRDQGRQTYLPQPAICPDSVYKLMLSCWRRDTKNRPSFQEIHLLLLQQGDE
To be noted: at 1 µM.

The target in assay [14] is T6, Discoidin domain-containing receptor 2 (Homo sapiens). Conditions: at 10 µM.
The target in assay [15] is Ephrin type-A receptor 2 (Homo sapiens) (UniProt P29317). To be noted: at 1 µM.
Sequence of Ephrin type-A receptor 2 (Homo sapiens) (P29317 whole entry): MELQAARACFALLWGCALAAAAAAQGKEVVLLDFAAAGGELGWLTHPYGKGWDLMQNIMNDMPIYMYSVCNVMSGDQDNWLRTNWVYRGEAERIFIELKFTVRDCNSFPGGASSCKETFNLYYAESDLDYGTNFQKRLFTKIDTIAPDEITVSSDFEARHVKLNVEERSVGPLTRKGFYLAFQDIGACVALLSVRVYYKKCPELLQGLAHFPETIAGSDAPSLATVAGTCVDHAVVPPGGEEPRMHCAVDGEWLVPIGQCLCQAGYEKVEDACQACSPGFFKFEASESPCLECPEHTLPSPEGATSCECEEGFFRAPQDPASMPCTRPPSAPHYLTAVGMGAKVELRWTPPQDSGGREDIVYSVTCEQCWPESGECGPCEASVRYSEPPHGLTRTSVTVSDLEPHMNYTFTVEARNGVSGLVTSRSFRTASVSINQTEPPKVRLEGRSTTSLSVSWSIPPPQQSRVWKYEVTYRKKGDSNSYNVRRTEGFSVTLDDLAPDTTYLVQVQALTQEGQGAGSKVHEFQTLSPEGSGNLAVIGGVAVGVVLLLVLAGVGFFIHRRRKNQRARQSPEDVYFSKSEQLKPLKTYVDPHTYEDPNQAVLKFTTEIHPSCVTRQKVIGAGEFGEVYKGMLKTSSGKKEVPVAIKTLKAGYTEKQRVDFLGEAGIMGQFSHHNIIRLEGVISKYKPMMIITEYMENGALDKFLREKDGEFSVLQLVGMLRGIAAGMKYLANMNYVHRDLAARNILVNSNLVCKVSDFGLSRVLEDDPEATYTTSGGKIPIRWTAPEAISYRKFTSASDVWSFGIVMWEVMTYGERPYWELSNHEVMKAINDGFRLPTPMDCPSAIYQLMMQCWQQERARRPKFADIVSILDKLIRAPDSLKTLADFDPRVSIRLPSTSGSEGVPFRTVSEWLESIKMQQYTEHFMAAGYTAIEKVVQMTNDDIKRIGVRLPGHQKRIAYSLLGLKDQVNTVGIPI
Assay [16] shares this target. To be noted: at 10 µM.
In assay [17] the target is T7, Ephrin type-A receptor 3 (Homo sapiens) (UniProt P29320).
T7 sequence (whole entry): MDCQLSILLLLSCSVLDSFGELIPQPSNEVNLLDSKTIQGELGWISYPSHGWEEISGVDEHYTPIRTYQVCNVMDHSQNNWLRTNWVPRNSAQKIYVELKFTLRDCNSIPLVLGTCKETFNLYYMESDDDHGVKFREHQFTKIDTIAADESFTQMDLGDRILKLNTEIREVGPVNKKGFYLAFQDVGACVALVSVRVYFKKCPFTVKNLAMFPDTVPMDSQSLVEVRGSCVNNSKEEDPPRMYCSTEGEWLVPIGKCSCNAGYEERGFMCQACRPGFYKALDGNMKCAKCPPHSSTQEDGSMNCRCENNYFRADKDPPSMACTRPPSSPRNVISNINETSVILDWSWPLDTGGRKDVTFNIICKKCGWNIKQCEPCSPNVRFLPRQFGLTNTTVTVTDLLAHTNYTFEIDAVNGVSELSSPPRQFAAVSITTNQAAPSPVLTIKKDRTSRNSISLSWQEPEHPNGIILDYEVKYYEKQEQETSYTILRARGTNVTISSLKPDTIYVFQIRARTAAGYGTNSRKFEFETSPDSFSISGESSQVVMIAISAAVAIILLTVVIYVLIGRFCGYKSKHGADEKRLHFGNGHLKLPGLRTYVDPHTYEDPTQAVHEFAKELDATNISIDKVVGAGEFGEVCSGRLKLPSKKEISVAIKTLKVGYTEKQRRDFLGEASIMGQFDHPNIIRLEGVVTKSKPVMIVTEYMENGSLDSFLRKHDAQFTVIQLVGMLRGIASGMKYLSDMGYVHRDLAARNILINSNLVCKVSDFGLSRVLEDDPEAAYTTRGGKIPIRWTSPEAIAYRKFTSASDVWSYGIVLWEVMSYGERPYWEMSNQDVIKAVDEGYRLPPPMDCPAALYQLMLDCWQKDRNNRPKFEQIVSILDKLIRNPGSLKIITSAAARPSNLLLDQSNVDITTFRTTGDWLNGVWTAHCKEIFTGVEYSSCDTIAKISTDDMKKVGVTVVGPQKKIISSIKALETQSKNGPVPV
To be noted: at 1 µM.

A word on the residual activity: it is the signal under treatment as a percentage of the control signal.

Sequence of Death-associated protein kinase 2 (Homo sapiens) (Q9UIK4 whole entry, looked up, the tested form may be a part): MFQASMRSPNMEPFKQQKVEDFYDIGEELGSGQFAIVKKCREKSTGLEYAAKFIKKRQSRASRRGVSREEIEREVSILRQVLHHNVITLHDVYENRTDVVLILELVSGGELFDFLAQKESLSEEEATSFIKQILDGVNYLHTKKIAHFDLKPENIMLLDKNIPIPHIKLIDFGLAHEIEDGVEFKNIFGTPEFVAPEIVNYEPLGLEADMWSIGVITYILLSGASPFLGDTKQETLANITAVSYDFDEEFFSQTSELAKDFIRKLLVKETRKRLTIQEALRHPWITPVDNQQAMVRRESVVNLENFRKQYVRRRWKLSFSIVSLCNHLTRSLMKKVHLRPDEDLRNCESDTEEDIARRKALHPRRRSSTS

Consider `O=C(c1cc2cc(O)ccc2[nH]1)c1cc2cc(O)ccc2[nH]1`, for which the residual activity in assay [1] was found to be 73%; in assay [2] it was 70%; in assay [3] it was 59%; in assay [4] it was 120%; in assay [5], 122%; in assay [6], 13%. The residual activity was found to be 2% in assay [7]; 81% in [8]; 47% in assay [9]; 83% in assay [10]; 47% in assay [11].

In the case of `CCCCc1c(-c2ccc(OC)cc2)[nH]c2nccnc12`, the residual activity is 101% in [12]; 100% in assay [1]; 72% in assay [2]; 106% in assay [3]; 71% in [13]; 59% in assay [14]. Besides, the residual activity in assay [6] was 79%; in assay [7] it was 80%; in assay [10], 29%; in [11], 3%; in [15] it was 87%; in assay [16], 82%. In addition, the residual activity in assay [17] turned out to be 74%.

In the case of `CCOc1nc(NC(=O)Cc2cc(OC)ccc2OC)cc(N)c1C#N`, the residual activity in assay [2] was found to be 138%.
